# Screen size: about 320,000 compounds; about 2,100 (0.66%) were called active. Not shown: some 53% with an inconclusive outcome. This is one part of a sample in which actives are shown more often than they occur. Calls follow the shape of the dose curve; as a rule, active = well fitted inhibition curve with a large enough effect in the signal ratio, with a control signal flat (not every such curve was filed as active); inconclusive = small, poorly fitted or top-dose-only effect, or effect the other way, or a change in a side signal; inactive = flat fitted curve, though single readings scatter; the % refers to the signal ratio.
# Assay: qHTS Assay for Lipid Storage Modulators in Drosophila S3 Cells;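 as to cell number change: cells counted by Cell Tracker Red CMTPX staining in the red channel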; as to lipid storage change, negative = inhibition: % is scaled to controls: 0 for no effect and ±100 for the full control effect
# Conditions: BODIPY lipid droplet fluorescence, 18-24 h, cells fed with added oleic acid; cell number change: measured here: cell count max response; series mostly up to 46.1 µM; lipid storage change, negative = inhibition: at the top concentration
# How it was run: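 Laser-scanning cytometry quantifies lipid droplet accumulation (500–530 nm total intensity; droplet/cell object ratio) in oleic acid-fed (400 uM added) Drosophila S3 cells treated with a concentration series. 20 uM Triacsin C defined 100% inhibition.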
# Potency is read from the fitted curve at half-maximal effect.
Structure (SMILES),"lipid storage change, negative = inhibition",cell number change,Potency,outcome
O=C1NC(c2ccccc2)=C(c2ccc3ccccc3n2)C(c2ccccc2)N1 (stereo not given),–,-0.112%,–,inactive
COC(=O)c1c(NC(=O)c2ccco2)sc2c1CCC2,0.361% (inactive),3.65%,–,–
O=C(Nc1ccccn1)c1ccc([N+](=O)[O-])o1,–,-6.3%,20.6 µM (active),–
CCCNC(=S)Nc1ccc(Cl)cc1C,-8.54% (inactive),-19.9%,–,–
CCS(=O)(=O)N1CCC(C(=O)NCc2ccc(OC)cc2OC)CC1,-1.87% (inactive),16%,–,–
CCN1C(=O)[C@@H]2[C@@H](c3ccc(-c4ccc(OC)cc4)c(OC)c3)N3CCCC[C@@]3(C(=O)OC)[C@@H]2C1=O,–,24.8%,9.2 µM (active),–
Cc1ccc(CNC(=O)CCNS(=O)(=O)c2ccc(C)cc2)cc1,0.234% (inactive),-14.3%,–,–
O=C(OCCCN=C1NS(=O)(=O)c2ccccc21)C1CC(=O)N(c2ccc(Cl)cc2)C1 (stereo not given),-7.49% (inactive),-12.2%,–,–
Cc1cc(C(=O)NN=C2C3CC4CC(C3)CC2C4)c2ccccc2n1,–,-7.65%,–,inactive
O=C(Cc1ccc(Cl)cc1)NNS(=O)(=O)c1ccc([N+](=O)[O-])cc1,-7.64% (inactive),7.62%,–,–
Cc1ccc(S(=O)(=O)Cc2cc(F)c([N+](=O)[O-])cc2[N+](=O)[O-])cc1,–,20.1%,0.411 µM (active),–
CCSc1nnc([C@@H]2CCCN2C(=O)OC(C)(C)C)o1,–,6.53%,23.1 µM (active),–
Nc1ccc(-c2nnc(-c3ccccc3)o2)cc1,–,–,18.4 µM (active),–
CCCNc1nc(C)cc(-c2cc(C(=O)NCc3ccccc3)on2)n1,8.29% (inactive),1.8%,–,–
CN(c1ccc(C(=O)Nc2ccccc2C(=O)N2CCOCC2)cc1)S(C)(=O)=O,–,-16%,–,inactive
Cc1c(OC(C)C(=O)N[C@H](C(=O)O)c2ccccc2)ccc2c3c(c(=O)oc12)CCCC3 (stereo not given in full),-14.4% (inactive),-8.43%,–,–
CCOC(=O)N1CCN(C(=O)CSCC(=O)Nc2nc(-c3ccccc3)cs2)CC1,-4.18% (inactive),-8.7%,–,–
O=C1c2cccc([N+](=O)[O-])c2C(=O)N1c1cccnc1,0.573% (inactive),–,–,–
O=C(CCN1C(=O)/C(=C/c2cccs2)SC1=S)Nc1ccccc1O,–,13.5%,3.66 µM (active),–
COc1ccccc1N(CC(=O)Nc1ccccc1C(=O)N1CCOCC1)S(C)(=O)=O,5.39% (inactive),1.26%,–,–

Structure (SMILES),"lipid storage change, negative = inhibition",cell number change,Potency,outcome
O=C(NCCCn1ccnc1)c1ccc2ccccc2c1,–,–,–,inactive
O=C(c1cnccn1)N1CCN(c2ccccc2F)CC1,8.36% (inactive),-10.1%,–,–
Cc1ccccc1NC(=O)c1ccccn1,2.23% (inactive),–,–,–
Cc1ccc(-n2nc3c(=O)n(CC(=O)NCCCc4ccccc4)nc(C)c3c2C)cc1,–,21%,18.4 µM (active),–
O=C(Nc1ccc(F)cc1)c1ccc2[nH]c(=O)c(=O)[nH]c2c1,-21.9% (inactive),25.6%,–,–
Cc1csc(NC(=O)c2ccc(S(=O)(=O)N3CCCC3)cc2)n1,3.45% (inactive),5.75%,–,–
CCn1cc(C(=O)N(C)Cc2ccc(OC(F)F)cc2)c(=O)c2ccc(C)nc21,–,19.2%,18.4 µM (active),–
CCOC(=O)c1[nH]c2ccc(Cl)cc2c1NC(=O)c1nonc1C,-7.98% (inactive),-14.5%,–,–
O=C(NCC(c1ccccc1)N1CCCC1)C1CCN(C(=O)Nc2ccccc2)CC1 (stereo not given),–,-22%,–,inactive
O=C(NCCN1C(=O)S/C(=C\c2ccc(Cl)cc2Cl)C1=O)C1=COCCO1,–,–,20.6 µM (active),–
COC(C#CCCN(C)C)(c1ccccc1)c1ccccc1,14.8% (inactive),-1.59%,–,–
COc1ccc(-c2nn(CCC#N)cc2C=C(C#N)C#N)cc1,3.12% (inactive),16.7%,–,–
Cn1c(=O)[nH]c(=O)c2c1nc(SCCN1CCCCC1)n2Cc1ccccc1,18.7% (inactive),–,–,–
CC1CCN(C(=O)c2ccc3c(Cl)c4c(nc3c2)CCCC4)CC1,–,2.72%,–,inactive
Cc1ccc2c(c1)N(S(=O)(=O)c1ccc3c(c1)NC(=O)CC(=O)N3)CCO2,-11.8% (inactive),15%,–,–
O=c1nc(/C=C/c2ccccc2C(F)(F)F)cc(C(F)(F)F)[nH]1,–,-22.9%,0.517 µM (active),–
COc1ccc(C2=NC(C)(C)Cc3cc(OC)c(OC)cc32)cc1,14.1% (inactive),-1.73%,–,–
Cn1ccnc1SCC(=O)c1ccc(Cl)cc1,0.461% (inactive),1.94%,–,–
COc1ccc(NC(=O)c2cccs2)cc1,–,-1.91%,–,inactive
NC(=O)NCCCC(=O)O,-6.78% (inactive),-16.4%,–,–

Structure (SMILES),"lipid storage change, negative = inhibition",cell number change,Potency,outcome
Cc1cc(C(=O)CN2C(=O)C(=O)N(Cc3ccccc3)C2=O)c(C)n1Cc1ccc(F)cc1,18.7% (inactive),-8.57%,–,–
CCC(CC)C(=O)NCCc1cc2ccc(C)c(C)c2[nH]c1=O,–,–,–,inactive
COCCNC(=O)c1ccc(CSCc2cccc(Cl)c2)o1,11.7% (inactive),7.62%,–,–
CN(C(=O)CC1C(=O)NCCN1Cc1ccc(F)c(F)c1)C1CCOCC1 (stereo not given),28.1% (inactive),1.07%,–,–
Cc1ccc(CS(=O)Cc2ccc(C(=O)N3CCN(c4ccccn4)CC3)o2)cc1 (stereo not given),–,–,7.31 µM (active),–
COc1cc(OC)cc(C(=O)NCc2ccc3[nH]c(C)cc3c2)c1,-15.4% (inactive),-3.37%,–,–
CCn1c(NCc2ccco2)nc2c1c(=O)n(C)c(=O)n2C,2.27% (inactive),-2.38%,–,–
COc1ccc(CC(=O)Nc2cc(S(=O)(=O)N3CCCCC3)ccc2C)cc1OC,-0.673% (inactive),-3.08%,–,–
COc1ccc(C(=O)Nc2nc(-c3ccccc3)c(C(C)=O)s2)c(OC)c1,-6.74% (inactive),-8.6%,–,–
COc1ccc(C(=O)N2CCc3cc(OC)c(OC)cc3C2)cc1OC,2.92% (inactive),-23.8%,–,–
CC(C)NC(=O)c1[nH]nc2c1CCc1ccccc1-2,–,-0.945%,–,inactive
N#CCN1CCC/C1=C\[N+](=O)[O-],4.55% (inactive),11.9%,–,–
NS(=O)(=O)c1ccc(CNC(=O)/C=C/c2ccccc2)cc1,-14.1% (inactive),2.48%,–,–
Cc1cc(C)c2[nH]c(=O)c(CN(C(=O)C3CCCO3)C3CCCC3)cc2c1 (stereo not given),–,9.83%,–,inactive
Cc1cc(C)n(-c2nnc(C)n2/N=C/c2ccc(O)cc2)n1,11.6% (inactive),-6.41%,–,–
Cc1cc(C)c(S(=O)(=O)N2CCN(C(=O)N(C)C)CC2)c(C)c1,-7.06% (inactive),-11%,–,–
CCc1cc(C(=O)OC)c(NC(=O)CC2Nc3cc(C)c(C)cc3NC2=O)s1 (stereo not given),9.56% (inactive),-3.56%,–,–
CCc1ccc(NC(=O)c2sc3nc4n(c(=O)c3c2C)CCC4)cc1,–,-24%,2.31 µM (active),–
CC(C)N(C)CCOC(=O)c1ccc2c(c1)OCCO2,–,-0.0823%,–,inactive

# — PubChem BioAssay AID2685 (National Center for Advancing Translational Sciences (NCATS), 2010)
